ChEMBL document CHEMBL1201862, “PubChem BioAssay data set” (2004)
Out of some 410,000 compounds screened, about 7,200 (1.8%) were called active. Roughly 7% stayed inconclusive and do not appear here. The calls are words filed in the database; no cut-off is given here. Only a selection was taken, and actives are over-represented in it overall.

Target: TAR DNA-binding protein 43 (Homo sapiens) (UniProt Q13148)
Assay: qHTS of TDP-43 Inhibitors.
Assay type: functional

Sequence of TAR DNA-binding protein 43 (Homo sapiens) (Q13148 whole entry): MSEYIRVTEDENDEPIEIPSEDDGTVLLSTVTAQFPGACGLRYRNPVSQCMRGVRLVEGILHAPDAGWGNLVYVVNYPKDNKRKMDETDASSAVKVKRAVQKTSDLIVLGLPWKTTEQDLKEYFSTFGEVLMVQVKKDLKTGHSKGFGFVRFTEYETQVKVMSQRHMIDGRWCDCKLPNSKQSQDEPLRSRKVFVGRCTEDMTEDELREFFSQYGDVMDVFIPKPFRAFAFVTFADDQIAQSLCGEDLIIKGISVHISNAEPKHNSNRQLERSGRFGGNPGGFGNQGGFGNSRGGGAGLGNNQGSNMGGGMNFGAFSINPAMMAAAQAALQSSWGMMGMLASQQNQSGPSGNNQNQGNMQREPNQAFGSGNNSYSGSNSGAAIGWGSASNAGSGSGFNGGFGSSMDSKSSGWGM

| Structure (SMILES) | Potency |
| --- | --- |
| Clc1ccc(-c2nnc(COc3ncnc4ccccc34)o2)cc1 | inactive |
| O=C(O)Cc1ccccc1Nc1c(Cl)cccc1Cl | 15.8 µM (active) |
| O=C(Nc1ccccc1)c1ccccc1NS(=O)(=O)c1ccc(Cl)s1 | inactive |
| CN(C(=O)COC(=O)c1cccnc1Nc1cccc(C(F)(F)F)c1)C1CCS(=O)(=O)C1 (configuration not stated) | inactive |
| CCOc1cc(N2CCOCC2)c(OCC)cc1NC(=O)Cn1[nH]c(=O)c2ccccc2c1=O | 79.4 µM (active) |
| O=C(Nc1cccc(F)c1)c1ccc2c(c1)OCCO2 | inactive |
| COc1ccc(OCC(O)COc2ccc(C(=O)O)cc2)cc1 (configuration not stated) | 100 µM (active) |
| O=C(N/N=C/c1ccc(O)c2ncccc12)c1cccc(Br)c1 | inactive |
| COc1ccc(Cl)cc1NC(=O)C1CCCN(c2cc(C)nc3ncnn23)C1 (configuration not stated) | inactive |
| Cc1ccc(-c2cc(C(=O)N3N=C(C(F)F)CC3(O)C(F)F)c3ccccc3n2)cc1C (configuration not stated) | inactive |
| Cc1ccc(N(Cc2ccccc2)C(=O)c2cc(S(=O)(=O)N3CCOCC3)ccc2Cl)cc1 | inactive |
| COc1ccc2[nH]c3c(C)c4ccncc4c(C)c3c2c1 | inactive |
